Assay results from ChEMBL document CHEMBL1961873, “Compounds: GSK PKIS; Assays: Nanosyn kinase panel” (2012).

How the values were obtained:
[1] = target: T1, Inhibitor of nuclear factor kappa-B kinase subunit epsilon (Homo sapiens) (UniProt Q14164); details: at 1 µM;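 note: reported values are averaged percent inhibition figures against human IKKε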
T1 sequence (whole entry): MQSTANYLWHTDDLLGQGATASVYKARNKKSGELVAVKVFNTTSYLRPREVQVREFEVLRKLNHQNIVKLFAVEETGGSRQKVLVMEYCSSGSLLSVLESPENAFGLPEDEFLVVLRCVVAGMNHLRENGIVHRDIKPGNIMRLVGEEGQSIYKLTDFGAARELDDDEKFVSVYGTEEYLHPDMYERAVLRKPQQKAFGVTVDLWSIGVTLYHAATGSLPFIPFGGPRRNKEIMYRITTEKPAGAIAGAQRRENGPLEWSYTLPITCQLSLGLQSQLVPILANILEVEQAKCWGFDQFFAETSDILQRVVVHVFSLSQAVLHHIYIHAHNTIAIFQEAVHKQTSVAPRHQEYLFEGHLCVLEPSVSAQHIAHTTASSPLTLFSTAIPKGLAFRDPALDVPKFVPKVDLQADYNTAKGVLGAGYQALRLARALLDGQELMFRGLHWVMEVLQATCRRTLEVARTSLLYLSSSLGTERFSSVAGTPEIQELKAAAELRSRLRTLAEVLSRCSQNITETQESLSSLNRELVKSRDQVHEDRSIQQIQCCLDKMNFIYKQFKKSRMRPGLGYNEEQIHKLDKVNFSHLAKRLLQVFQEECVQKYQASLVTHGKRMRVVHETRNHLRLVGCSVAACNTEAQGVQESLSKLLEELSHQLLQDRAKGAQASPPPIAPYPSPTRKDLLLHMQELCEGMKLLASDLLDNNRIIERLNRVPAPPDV

[2] = target: T2, Serine/threonine-protein kinase Nek1 (Homo sapiens) (UniProt Q96PY6); details: at 0.1 µM
T2 sequence (whole entry): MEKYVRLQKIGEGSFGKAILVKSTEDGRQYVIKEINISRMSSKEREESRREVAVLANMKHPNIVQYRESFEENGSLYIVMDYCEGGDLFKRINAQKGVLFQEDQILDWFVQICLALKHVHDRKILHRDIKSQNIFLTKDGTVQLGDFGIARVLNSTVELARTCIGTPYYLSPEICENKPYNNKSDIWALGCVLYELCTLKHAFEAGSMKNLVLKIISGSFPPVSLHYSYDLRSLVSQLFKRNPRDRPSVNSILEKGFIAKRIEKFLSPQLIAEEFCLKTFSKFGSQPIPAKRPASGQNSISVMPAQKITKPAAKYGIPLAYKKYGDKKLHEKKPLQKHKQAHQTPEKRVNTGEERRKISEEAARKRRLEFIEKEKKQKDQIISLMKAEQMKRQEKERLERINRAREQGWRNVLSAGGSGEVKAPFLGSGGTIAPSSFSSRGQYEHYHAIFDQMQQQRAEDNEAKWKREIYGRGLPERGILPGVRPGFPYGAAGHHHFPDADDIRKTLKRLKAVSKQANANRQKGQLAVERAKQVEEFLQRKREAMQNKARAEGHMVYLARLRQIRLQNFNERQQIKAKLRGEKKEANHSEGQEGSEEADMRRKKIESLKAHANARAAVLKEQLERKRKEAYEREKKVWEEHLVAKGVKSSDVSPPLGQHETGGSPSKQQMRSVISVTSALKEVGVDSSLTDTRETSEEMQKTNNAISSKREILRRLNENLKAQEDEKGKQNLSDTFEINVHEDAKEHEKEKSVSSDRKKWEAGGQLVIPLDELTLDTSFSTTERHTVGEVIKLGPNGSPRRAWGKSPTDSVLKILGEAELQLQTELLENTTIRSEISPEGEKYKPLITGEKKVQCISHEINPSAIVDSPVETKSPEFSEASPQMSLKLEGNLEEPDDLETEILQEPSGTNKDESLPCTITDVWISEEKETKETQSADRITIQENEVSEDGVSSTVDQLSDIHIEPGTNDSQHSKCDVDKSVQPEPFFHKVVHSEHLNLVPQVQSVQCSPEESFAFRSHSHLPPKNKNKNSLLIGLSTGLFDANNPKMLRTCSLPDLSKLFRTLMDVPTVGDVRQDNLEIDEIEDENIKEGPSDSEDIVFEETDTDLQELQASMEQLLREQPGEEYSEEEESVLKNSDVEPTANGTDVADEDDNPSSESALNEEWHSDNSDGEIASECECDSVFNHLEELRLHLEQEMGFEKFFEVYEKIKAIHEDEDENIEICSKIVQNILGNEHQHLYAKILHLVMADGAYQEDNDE

[3] = target: T2, Serine/threonine-protein kinase Nek1 (Homo sapiens); details: at 1 µM
[4] = target: T3, Serine/threonine-protein kinase Nek2 (Homo sapiens) (UniProt P51955); details: at 0.1 µM
T3 sequence (whole entry): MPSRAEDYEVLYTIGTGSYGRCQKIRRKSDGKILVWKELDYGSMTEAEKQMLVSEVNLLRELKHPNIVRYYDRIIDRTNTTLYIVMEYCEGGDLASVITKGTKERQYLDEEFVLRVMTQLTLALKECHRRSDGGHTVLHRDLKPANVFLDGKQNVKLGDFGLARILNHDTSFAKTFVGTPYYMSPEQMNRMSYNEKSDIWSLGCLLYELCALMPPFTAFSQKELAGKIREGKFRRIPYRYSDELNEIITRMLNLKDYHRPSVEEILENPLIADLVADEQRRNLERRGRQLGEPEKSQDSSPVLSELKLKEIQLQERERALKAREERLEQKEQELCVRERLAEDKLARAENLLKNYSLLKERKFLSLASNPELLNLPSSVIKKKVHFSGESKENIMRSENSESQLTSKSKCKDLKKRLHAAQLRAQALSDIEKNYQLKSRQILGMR

[5] = target: T3, Serine/threonine-protein kinase Nek2 (Homo sapiens); details: at 1 µM
[6] = target: Serine/threonine-protein kinase Nek6 (Homo sapiens) (UniProt Q9HC98); details: at 0.1 µM
[7] = target: Serine/threonine-protein kinase Nek6 (Homo sapiens) (UniProt Q9HC98); details: at 1 µM
[8] = target: Serine/threonine-protein kinase Nek7 (Homo sapiens) (UniProt Q8TDX7); details: at 0.1 µM
[9] = target: Serine/threonine-protein kinase Nek7 (Homo sapiens) (UniProt Q8TDX7); details: at 1 µM
[10] = target: T4, Serine/threonine-protein kinase Nek9 (Homo sapiens) (UniProt Q8TD19); details: at 0.1 µM
T4 sequence (whole entry): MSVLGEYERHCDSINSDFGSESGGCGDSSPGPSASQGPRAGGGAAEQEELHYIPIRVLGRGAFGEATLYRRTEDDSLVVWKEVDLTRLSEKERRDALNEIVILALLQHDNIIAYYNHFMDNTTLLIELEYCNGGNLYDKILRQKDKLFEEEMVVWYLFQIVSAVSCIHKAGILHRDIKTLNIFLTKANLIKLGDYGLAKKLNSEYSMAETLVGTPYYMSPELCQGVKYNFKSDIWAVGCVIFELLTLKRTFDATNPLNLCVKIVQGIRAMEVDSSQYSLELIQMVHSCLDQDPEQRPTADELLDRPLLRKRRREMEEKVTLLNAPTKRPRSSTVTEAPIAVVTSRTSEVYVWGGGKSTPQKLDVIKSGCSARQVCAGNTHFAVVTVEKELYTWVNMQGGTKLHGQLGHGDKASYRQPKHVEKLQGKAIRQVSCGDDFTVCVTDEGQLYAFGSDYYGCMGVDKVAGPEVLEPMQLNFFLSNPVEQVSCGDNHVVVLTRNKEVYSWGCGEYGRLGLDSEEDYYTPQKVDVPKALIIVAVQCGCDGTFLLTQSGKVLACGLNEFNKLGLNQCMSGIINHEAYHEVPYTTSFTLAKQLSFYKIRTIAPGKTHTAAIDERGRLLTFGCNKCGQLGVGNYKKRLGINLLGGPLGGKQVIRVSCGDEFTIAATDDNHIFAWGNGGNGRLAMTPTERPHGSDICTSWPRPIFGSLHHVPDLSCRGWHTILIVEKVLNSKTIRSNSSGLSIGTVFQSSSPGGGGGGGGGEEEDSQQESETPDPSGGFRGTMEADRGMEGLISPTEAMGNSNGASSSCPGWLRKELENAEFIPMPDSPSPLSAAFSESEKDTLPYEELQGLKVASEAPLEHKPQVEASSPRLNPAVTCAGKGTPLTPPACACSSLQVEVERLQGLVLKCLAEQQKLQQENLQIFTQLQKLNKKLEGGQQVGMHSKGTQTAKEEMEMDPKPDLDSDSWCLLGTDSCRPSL

[11] = target: T4, Serine/threonine-protein kinase Nek9 (Homo sapiens); details: at 1 µM
[12] = target: Serine/threonine-protein kinase PLK1 (Homo sapiens) (UniProt P53350); details: at 0.1 µM
[13] = target: Serine/threonine-protein kinase PLK1 (Homo sapiens) (UniProt P53350); details: at 1 µM
[14] = target: T5, Dual specificity protein kinase TTK (Homo sapiens) (UniProt P33981); details: at 0.1 µM
T5 sequence (whole entry): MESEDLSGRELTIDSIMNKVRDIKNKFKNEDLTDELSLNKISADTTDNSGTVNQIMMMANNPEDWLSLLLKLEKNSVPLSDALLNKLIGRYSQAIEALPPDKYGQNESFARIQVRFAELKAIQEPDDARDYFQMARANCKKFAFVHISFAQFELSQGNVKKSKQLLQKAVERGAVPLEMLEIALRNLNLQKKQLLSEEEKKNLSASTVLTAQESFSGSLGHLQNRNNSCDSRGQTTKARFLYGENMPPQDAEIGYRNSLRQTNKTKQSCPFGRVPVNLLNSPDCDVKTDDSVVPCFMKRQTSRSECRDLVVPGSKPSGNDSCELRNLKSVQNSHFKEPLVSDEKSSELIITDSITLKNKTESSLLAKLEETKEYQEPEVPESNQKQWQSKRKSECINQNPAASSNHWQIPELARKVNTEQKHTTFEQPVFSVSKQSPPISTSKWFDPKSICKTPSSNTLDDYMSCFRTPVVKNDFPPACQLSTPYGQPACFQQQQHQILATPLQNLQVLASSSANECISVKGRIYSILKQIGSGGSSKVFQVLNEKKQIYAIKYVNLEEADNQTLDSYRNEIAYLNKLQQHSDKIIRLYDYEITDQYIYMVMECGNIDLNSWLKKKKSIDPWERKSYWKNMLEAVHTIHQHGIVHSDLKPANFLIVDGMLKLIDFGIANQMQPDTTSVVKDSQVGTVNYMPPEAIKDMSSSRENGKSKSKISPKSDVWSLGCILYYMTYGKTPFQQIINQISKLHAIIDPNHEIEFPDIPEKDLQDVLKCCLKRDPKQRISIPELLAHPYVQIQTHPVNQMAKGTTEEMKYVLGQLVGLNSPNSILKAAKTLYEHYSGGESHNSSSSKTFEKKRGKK

[15] = system: T6, Receptor-type tyrosine-protein kinase FLT3 (Homo sapiens), P36888 [D835Y]; details: at 1 µM
T6 sequence (whole entry): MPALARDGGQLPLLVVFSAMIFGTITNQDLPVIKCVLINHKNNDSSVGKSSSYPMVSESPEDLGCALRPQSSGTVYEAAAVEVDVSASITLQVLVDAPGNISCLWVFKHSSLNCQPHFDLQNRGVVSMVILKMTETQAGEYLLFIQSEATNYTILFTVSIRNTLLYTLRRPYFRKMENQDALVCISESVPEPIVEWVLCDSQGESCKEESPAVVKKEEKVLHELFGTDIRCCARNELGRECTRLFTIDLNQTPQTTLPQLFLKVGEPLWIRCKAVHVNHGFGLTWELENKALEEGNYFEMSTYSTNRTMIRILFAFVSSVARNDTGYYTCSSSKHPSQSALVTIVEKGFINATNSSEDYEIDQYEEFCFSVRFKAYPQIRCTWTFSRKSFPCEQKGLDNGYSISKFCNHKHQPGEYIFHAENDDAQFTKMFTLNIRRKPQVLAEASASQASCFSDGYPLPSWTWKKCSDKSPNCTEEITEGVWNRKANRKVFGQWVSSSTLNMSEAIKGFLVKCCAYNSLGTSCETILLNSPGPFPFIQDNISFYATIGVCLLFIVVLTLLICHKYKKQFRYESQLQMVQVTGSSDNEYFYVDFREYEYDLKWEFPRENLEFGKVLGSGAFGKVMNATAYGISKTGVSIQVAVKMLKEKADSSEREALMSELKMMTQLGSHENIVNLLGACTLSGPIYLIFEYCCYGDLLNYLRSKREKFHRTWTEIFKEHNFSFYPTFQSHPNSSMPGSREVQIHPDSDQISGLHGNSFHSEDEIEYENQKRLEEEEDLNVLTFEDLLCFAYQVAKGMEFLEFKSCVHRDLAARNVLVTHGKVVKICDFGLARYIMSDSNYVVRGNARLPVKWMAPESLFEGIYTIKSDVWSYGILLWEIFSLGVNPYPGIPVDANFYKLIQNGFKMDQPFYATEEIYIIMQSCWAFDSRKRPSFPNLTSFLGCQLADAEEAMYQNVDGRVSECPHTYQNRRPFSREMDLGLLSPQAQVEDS

[16] = target: Vascular endothelial growth factor receptor 3 (Homo sapiens) (UniProt P35916); details: at 0.1 µM
[17] = target: Vascular endothelial growth factor receptor 3 (Homo sapiens) (UniProt P35916); details: at 1 µM
[18] = target: Macrophage colony-stimulating factor 1 receptor (Homo sapiens) (UniProt P07333); details: at 0.1 µM
[19] = target: Macrophage colony-stimulating factor 1 receptor (Homo sapiens) (UniProt P07333); details: at 1 µM
[20] = target: Tyrosine-protein kinase Fyn (Homo sapiens) (UniProt P06241); details: at 0.1 µM
Tyrosine-protein kinase Fyn (Homo sapiens), sequence (P06241 2-537 limits assumed): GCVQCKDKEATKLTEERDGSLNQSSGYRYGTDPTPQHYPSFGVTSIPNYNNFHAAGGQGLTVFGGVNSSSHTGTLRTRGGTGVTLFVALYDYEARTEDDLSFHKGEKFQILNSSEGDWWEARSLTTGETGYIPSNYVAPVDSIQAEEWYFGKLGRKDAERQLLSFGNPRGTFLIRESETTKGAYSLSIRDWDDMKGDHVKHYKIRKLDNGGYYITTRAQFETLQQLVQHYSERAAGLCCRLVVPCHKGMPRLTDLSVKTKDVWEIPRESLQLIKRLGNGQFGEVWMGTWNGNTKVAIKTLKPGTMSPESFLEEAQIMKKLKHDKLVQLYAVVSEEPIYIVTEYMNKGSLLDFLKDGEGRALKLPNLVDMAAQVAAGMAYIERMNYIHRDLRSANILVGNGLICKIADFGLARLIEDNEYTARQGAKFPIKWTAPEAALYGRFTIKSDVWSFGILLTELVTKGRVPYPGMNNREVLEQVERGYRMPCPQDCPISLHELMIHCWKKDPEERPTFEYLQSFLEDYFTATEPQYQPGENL

Macrophage colony-stimulating factor 1 receptor (Homo sapiens), sequence (P07333 whole entry): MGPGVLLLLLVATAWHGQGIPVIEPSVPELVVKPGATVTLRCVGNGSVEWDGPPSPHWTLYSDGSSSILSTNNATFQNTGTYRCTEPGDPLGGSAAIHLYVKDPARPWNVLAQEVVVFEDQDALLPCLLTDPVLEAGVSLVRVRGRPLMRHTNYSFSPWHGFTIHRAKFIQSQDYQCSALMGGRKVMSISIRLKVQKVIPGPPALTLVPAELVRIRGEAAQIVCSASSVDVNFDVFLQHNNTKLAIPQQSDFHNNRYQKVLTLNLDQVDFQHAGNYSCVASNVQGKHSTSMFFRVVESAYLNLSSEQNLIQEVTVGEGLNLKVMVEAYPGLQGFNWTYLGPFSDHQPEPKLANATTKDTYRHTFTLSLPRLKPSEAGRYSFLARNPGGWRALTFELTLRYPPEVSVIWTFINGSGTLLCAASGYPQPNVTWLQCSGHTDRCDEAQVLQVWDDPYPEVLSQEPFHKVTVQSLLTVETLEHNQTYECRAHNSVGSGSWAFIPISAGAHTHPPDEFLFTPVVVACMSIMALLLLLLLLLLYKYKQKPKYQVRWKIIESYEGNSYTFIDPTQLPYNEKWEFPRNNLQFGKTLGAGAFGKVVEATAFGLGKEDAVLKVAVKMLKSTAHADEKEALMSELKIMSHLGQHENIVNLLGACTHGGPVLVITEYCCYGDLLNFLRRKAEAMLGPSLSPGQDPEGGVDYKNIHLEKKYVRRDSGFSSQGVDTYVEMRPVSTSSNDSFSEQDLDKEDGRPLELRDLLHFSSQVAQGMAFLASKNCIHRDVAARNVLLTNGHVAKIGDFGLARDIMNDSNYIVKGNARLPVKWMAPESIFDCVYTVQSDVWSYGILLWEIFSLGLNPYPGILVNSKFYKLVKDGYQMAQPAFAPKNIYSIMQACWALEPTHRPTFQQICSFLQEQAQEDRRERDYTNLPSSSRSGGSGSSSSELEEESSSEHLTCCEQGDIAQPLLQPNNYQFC
Serine/threonine-protein kinase Nek6 (Homo sapiens), sequence (Q9HC98 whole entry): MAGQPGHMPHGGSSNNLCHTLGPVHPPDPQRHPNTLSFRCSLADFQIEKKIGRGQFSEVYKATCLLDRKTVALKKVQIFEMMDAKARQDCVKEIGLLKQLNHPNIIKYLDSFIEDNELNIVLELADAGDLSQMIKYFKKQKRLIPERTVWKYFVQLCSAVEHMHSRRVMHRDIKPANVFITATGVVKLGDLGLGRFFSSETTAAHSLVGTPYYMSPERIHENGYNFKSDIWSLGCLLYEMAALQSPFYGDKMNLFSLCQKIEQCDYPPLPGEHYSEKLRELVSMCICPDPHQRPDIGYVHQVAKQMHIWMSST
Serine/threonine-protein kinase PLK1 (Homo sapiens), sequence (P53350 whole entry): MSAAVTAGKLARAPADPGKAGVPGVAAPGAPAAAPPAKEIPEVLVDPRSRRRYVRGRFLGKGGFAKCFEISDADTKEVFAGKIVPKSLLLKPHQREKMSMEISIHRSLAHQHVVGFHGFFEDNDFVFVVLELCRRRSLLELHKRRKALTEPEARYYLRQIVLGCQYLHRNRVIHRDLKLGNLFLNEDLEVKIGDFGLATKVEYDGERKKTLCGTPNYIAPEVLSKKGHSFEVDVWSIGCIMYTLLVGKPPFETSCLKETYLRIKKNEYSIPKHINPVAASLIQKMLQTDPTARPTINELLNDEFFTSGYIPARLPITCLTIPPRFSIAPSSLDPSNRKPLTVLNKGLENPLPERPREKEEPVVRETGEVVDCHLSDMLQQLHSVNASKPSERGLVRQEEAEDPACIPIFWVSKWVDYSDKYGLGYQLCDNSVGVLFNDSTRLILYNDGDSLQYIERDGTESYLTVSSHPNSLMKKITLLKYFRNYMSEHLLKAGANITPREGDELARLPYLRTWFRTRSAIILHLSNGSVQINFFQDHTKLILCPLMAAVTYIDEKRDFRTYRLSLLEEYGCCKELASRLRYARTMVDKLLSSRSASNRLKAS
Serine/threonine-protein kinase Nek7 (Homo sapiens), sequence (Q8TDX7 whole entry, looked up): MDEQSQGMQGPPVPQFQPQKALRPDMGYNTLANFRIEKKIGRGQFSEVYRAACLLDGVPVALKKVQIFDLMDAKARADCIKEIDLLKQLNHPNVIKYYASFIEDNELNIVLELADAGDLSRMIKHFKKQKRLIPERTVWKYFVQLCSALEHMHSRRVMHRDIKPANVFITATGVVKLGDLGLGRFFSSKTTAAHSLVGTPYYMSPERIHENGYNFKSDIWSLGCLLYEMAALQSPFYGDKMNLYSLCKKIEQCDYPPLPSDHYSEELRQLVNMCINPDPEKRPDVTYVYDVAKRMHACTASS
Vascular endothelial growth factor receptor 3 (Homo sapiens), sequence (P35916 whole entry): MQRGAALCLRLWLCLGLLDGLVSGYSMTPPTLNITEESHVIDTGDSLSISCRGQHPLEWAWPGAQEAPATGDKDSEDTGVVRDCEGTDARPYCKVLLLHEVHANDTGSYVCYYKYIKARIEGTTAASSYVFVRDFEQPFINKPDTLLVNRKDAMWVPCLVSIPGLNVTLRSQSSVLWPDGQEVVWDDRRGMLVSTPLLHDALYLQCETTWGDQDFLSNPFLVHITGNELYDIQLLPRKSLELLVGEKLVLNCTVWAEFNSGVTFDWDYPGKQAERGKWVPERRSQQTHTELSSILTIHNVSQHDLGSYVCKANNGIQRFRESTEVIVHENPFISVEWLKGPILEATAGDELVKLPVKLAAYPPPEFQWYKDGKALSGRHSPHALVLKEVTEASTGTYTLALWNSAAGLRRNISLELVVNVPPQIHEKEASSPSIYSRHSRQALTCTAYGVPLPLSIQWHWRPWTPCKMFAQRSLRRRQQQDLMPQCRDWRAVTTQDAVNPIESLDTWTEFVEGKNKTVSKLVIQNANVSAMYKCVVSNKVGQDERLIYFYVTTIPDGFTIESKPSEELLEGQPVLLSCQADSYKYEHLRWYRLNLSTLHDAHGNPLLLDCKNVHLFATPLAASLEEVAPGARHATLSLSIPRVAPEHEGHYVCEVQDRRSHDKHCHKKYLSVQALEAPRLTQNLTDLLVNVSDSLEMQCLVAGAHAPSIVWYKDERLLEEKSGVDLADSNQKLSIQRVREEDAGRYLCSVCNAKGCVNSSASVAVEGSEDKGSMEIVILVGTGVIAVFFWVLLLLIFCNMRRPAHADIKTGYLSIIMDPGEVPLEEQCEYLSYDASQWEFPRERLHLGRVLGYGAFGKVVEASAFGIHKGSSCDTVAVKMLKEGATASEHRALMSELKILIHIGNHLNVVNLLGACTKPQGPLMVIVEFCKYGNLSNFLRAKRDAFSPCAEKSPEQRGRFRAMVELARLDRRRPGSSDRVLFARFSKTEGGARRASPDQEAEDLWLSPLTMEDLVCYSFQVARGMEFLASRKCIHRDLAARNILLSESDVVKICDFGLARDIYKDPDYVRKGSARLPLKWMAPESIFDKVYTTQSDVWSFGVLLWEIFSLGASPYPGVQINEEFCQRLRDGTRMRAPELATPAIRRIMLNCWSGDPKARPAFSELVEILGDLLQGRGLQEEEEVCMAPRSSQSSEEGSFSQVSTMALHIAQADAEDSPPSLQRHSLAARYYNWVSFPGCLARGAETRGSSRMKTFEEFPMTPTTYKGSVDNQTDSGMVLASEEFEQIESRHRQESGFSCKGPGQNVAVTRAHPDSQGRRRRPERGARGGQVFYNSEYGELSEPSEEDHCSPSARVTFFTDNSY

NS(=O)(=O)c1ccc(N/N=C2\C(=O)Nc3ccc(C(=O)NCCCn4ccnc4)cc32)cc1
inhibition [1]: 26.6%
inhibition [2]: 2.1%
inhibition [3]: 4.83%
inhibition [4]: 4.5%
inhibition [5]: 5.08%
inhibition [6]: 2.7%
inhibition [7]: 3.62%
inhibition [8]: 6.31%
inhibition [9]: 5.01%
inhibition [10]: 9.43%
inhibition [11]: 19%
inhibition [12]: 6.29%
inhibition [13]: 4.25%
inhibition [14]: 37.3%
inhibition [15]: 32.9%
inhibition [16]: 4.15%
inhibition [17]: 26.7%
inhibition [18]: 2.86%
inhibition [19]: 6.33%
inhibition [20]: 2.07%
